{"source": "PubChem BioAssay AID651815", "about": "(National Center for Advancing Translational Sciences (NCATS), 2012)", "note": "Screen size: about 2,100 compounds; about 1,100 (52%) were called active. Another 29% or so got no clear call; they are omitted. The call rests on the fitted dose curve; in most records, active means well fitted inhibition curve with a large enough effect; inconclusive means small, poorly fitted or top-dose-only effect; inactive means no such curve, though single readings can be large or run the other way. The set was probably picked from earlier hits. The list shows a part of the results. Potency means the concentration at half of the fitted maximal effect.", "data": [{"target": "DNA dC->dU-editing enzyme APOBEC-3F (Homo sapiens) (UniProt Q8IUX4)", "sequence (Q8IUX4 whole entry, looked up)": "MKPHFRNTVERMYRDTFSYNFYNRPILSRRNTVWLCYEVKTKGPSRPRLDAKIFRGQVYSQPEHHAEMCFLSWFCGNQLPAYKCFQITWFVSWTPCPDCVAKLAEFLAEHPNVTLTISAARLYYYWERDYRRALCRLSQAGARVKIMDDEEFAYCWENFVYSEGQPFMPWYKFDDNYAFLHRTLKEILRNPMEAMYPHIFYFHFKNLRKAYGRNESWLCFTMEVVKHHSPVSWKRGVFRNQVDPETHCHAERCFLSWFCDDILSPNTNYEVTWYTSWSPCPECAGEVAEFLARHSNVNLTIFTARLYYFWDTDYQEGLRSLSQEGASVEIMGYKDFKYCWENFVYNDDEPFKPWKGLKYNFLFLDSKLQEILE", "assay": "qHTS for inhibitors of Vif-A3F interactions: Cherry picks counterscreen; further: nearly all actives have a fitted effect of over 65% in size", "conditions": "HeLa A3F-eYFP/Vif cells, eYFP fluorescence, 24 h; series mostly up to 46.1 µM", "how_it_was_run": "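HeLa cells stably expressing A3F-eYFP and Vif, cultured overnight, then treated 24 h at 37 degrees C with compounds at several concentrations; yellow fluorescence (488 nm Ex/500-530 nm Em) imaged on Acumen; MG132 positive control.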", "values": [{"smiles": "Cc1cc(C(=O)N/N=C/c2ccc3c(c2)OCO3)c2ccccc2n1", "Potency": "4.44 µM (active)"}, {"smiles": "CCOC(=O)c1csc(NC(=O)c2cc(-c3ccccn3)nc3ccccc23)n1", "Potency": "inactive"}, {"smiles": "Cc1ccccc1OCC(=O)NNC(=O)Nc1ccc(Cl)cc1", "Potency": "4.98 µM (active)"}, {"smiles": "Cc1coc(NC(=O)CSc2nc(-c3ccncc3)cc(C(F)(F)F)c2C#N)n1", "Potency": "7.31 µM (active)"}, {"smiles": "Cc1cccc(C)c1OCC(=O)N/N=C/c1ccc2c(c1)OCO2", "Potency": "3.53 µM (active)"}, {"smiles": "CCS(=O)(=O)N1N=C(c2ccc(C)cc2)CC1c1cc2ccc(OC)cc2nc1Cl", "note": "(configuration not stated)", "Potency": "inactive"}, {"smiles": "Cc1ccccc1NC(=O)c1ccc2c(c1)c(C)c(C)n2Cc1ccccc1", "Potency": "6.51 µM (active)"}, {"smiles": "Cn1c(=O)[nH]c(=O)c2c1nc(Br)n2Cc1cccc(Br)c1", "Potency": "9.94 µM (active)"}, {"smiles": "CN(C)c1ccc(/C=C(/C#N)C(=O)Nc2nc3c(s2)CCN(Cc2ccccc2)C3)cc1", "Potency": "0.314 µM (active)"}, {"smiles": "COC(=O)c1ccc(Oc2cc(C)nc(SC)n2)cc1", "Potency": "2.8 µM (active)"}, {"smiles": "COc1ccccc1N=C(C)C1=C(O)CC(c2ccccc2)CC1=O", "note": "(configuration not stated)", "Potency": "0.994 µM (active)"}, {"smiles": "CCOC(=O)c1ccc(NC(=O)CSc2nc(-c3ccc(F)cc3)cc(C(F)(F)F)c2C#N)cc1", "Potency": "18.4 µM (active)"}, {"smiles": "C/C(=N/Nc1ccc([N+](=O)[O-])cc1)c1c[nH]c2ccccc12", "Potency": "inactive"}, {"smiles": "N#CC(=Cc1ccccn1)c1nc(-c2ccc(Cl)cc2)cs1", "Potency": "12.5 µM (active)"}, {"smiles": "COCCNC(=S)NN=C1CCCCCC1", "Potency": "inactive"}, {"smiles": "CCN(CC)c1ccc2c(c1)OC(N)=C(C#N)C2c1cccnc1", "note": "(configuration not stated)", "Potency": "14 µM (active)"}, {"smiles": "O=C1CC(c2cc(Br)ccc2F)c2cc3c(cc2N1)CCC3", "note": "(configuration not stated)", "Potency": "1.12 µM (active)"}, {"smiles": "Cc1ccc2c(c1C)NC(=O)CC(c1ccccc1O)=N2", "Potency": "inactive"}, {"smiles": "COc1ccc(Cn2c(C)nc3c(c2=O)c2nc4ccccc4nc2n3Cc2ccco2)cc1", "Potency": "18.4 µM (active)"}, {"smiles": "COc1ccc(N=Cc2c(O)n(-c3cccc(C)n3)c(=O)c3ccccc23)c(OC)c1", "Potency": "23.1 µM (active)"}, {"smiles": "CC(=O)c1cccc(-c2ccnc3c2CC(C(=O)NCc2ccc(F)c(F)c2)O3)c1", "note": "(configuration not stated)", "Potency": "3.96 µM (active)"}, {"smiles": "Cc1ccc2nc3sc(C(=O)N4CCCc5ccccc54)c(N)c3cc2c1", "Potency": "12.5 µM (active)"}, {"smiles": "Cc1cc(N2CCCC2)ccc1/C=C1\\NC(=S)N(C)C1=O", "Potency": "2.91 µM (active)"}, {"smiles": "COc1cc(C2c3cc4c(cc3OC(C)(N3CCCC3)C2C)OCO4)cc(OC)c1OC", "note": "(configuration not stated)", "Potency": "1.25 µM (active)"}, {"smiles": "CCOC(=O)Cc1csc(NC(=O)c2sc3nc4c(C)cc(C)cc4cc3c2N)n1", "Potency": "16.4 µM (active)"}, {"smiles": "COc1ccc(C(=O)Nc2cccc(/C=C/c3nc4ccccc4c(=O)[nH]3)c2)cc1", "Potency": "15.8 µM (active)"}, {"smiles": "CCN1CCc2nc3sc(C(=O)c4ccccc4)c(N)c3cc2C1", "Potency": "23.1 µM (active)"}, {"smiles": "COc1ccc(C(=O)C[n+]2cccc3cc(Cl)ccc32)cc1", "Potency": "20.6 µM (active)"}, {"smiles": "CCS(=O)(=O)N1CCc2cc(C(=O)N3CCN(c4cccc(C(F)(F)F)c4)CC3)ccc21", "Potency": "inactive"}, {"smiles": "CCC(C)Sc1cc(-c2nc3ccccn3c2NC2CCCCC2)ccc1OC", "note": "(configuration not stated)", "Potency": "inactive"}, {"smiles": "Cc1ccc(C)c(Nc2nn3c(=O)c4ccc(C(=O)NCc5cccs5)cc4nc3s2)c1", "Potency": "20.6 µM (active)"}, {"smiles": "COc1cc(-c2noc(C)c2C#Cc2ccc(N)cc2)cc(OC)c1OC", "Potency": "0.994 µM (active)"}, {"smiles": "Cc1cccc2cc3c(N)c(C(=O)Nc4ccc(N5CCOCC5)cc4)sc3nc12", "Potency": "12.5 µM (active)"}, {"smiles": "CCC(=O)NC(c1ccc(OC)cc1)c1c(O)ccc2ccccc12", "note": "(configuration not stated)", "Potency": "6.27 µM (active)"}, {"smiles": "Cc1ccc(CNc2nc3ccc(Cl)cc3n3nnnc23)cc1", "Potency": "11.6 µM (active)"}, {"smiles": "COc1ccc2c(c1)N(C)/C(=C/c1cccc[n+]1C)S2", "Potency": "14 µM (active)"}, {"smiles": "Cc1nc(CSc2nsc(/C=C/N(C)C)c2C#N)cs1", "Potency": "inactive"}, {"smiles": "CN1CCN(c2nc3ccccc3nc2NS(=O)(=O)c2ccc(Br)cc2)CC1", "Potency": "18.4 µM (active)"}, {"smiles": "Cc1ccc(/C=N/NC(=O)c2ccc3ccccc3c2)s1", "Potency": "2.23 µM (active)"}, {"smiles": "O=C(CC1CC2CCC1C2)Nc1nc(-c2ccccn2)cs1", "note": "(configuration not stated)", "Potency": "inactive"}, {"smiles": "COc1cc(/C=C2\\SC(=Nc3cccnc3)NC2=O)cc(OC)c1OC", "Potency": "inactive"}, {"smiles": "COc1ccc(-n2c(O)c(/C=N/NS(=O)(=O)c3ccc(C)c([N+](=O)[O-])c3)c3ccccc3c2=O)cc1OC", "Potency": "6.51 µM (active)"}, {"smiles": "C/C(=N\\Nc1nc(C)cc(-c2ccccc2)n1)c1ccc(F)cc1", "Potency": "inactive"}, {"smiles": "COc1ccc(-c2nc3c4ccccc4ccn3c2Cc2ccsc2)cc1OC", "Potency": "inactive"}, {"smiles": "Cc1c(C(=O)C(=O)N2CCCc3ccccc32)c2ccccc2n1C", "Potency": "8.86 µM (active)"}, {"smiles": "O=C(N/N=C/c1ccco1)c1cc(-c2ccncc2)nc2ccccc12", "Potency": "6.27 µM (active)"}, {"smiles": "Fc1ccc(CNc2nc3ccccc3n3nnnc23)cc1", "Potency": "11.6 µM (active)"}, {"smiles": "O=c1cc(-c2ccccc2)[nH]c2ccccc12", "Potency": "2.23 µM (active)"}, {"smiles": "COc1ccc(C2C(C#N)=C(N)Oc3c2ccc2cccnc32)cc1OC", "note": "(configuration not stated)", "Potency": "3.53 µM (active)"}, {"smiles": "COc1cccc(C(=O)Nc2ccc(N3CCCC3)cc2)c1", "Potency": "5.59 µM (active)"}, {"smiles": "Cc1ccc2[nH]c(C(=O)NN=C3CCCCC3)c(-c3ccccc3)c2c1", "Potency": "inactive"}, {"smiles": "COc1ccc2oc(=O)c(-c3nc4ccccc4o3)cc2c1", "Potency": "14.6 µM (active)"}, {"smiles": "COc1ccc(Cl)cc1NC(=O)CN(C)CC(=O)Nc1ccccc1N1CCOCC1", "Potency": "3.53 µM (active)"}, {"smiles": "O=[N+]([O-])c1ccc(Oc2cccc3cccnc23)c([N+](=O)[O-])c1", "Potency": "14 µM (active)"}, {"smiles": "CCCn1c(C2CCCN2c2nc(-c3cccc(Br)c3)cs2)nc2ccccc21", "note": "(configuration not stated)", "Potency": "inactive"}, {"smiles": "O=c1[nH]c2ccccc2n2c(C(F)(F)F)nnc12", "Potency": "16.4 µM (active)"}, {"smiles": "O=C1c2cccc3c(N4CCCCC4)ccc(c23)C(=O)N1c1ccc(O)cc1", "Potency": "inactive"}, {"smiles": "CN1CCN(c2ccc([N+](=O)[O-])cc2C(=O)c2ccc(Br)cc2)CC1", "Potency": "4.98 µM (active)"}, {"smiles": "O=C(Cc1ccccc1)N/N=C/c1ccc(-c2ccc([N+](=O)[O-])cc2)o1", "Potency": "15.8 µM (active)"}, {"smiles": "CCOCCCNC(=O)/C(C#N)=C/c1ccc([N+](=O)[O-])o1", "Potency": "20.6 µM (active)"}, {"smiles": "COc1cc(OC)c(/C=C2\\SC(=O)N(CC(=O)Nc3ccccc3F)C2=O)c(OC)c1", "Potency": "12.5 µM (active)"}, {"smiles": "CCc1c(C)nc(SCC(=O)c2cccs2)c(C#N)c1C", "Potency": "inactive"}, {"smiles": "COc1cc(OC)cc(C(=O)N2CC(=O)Nc3ccccc32)c1", "Potency": "1.25 µM (active)"}, {"smiles": "CN(C)c1ccc(/C=N/NC(=O)c2cc(-c3ccc4c(c3)OCO4)n[nH]2)cc1", "Potency": "15.8 µM (active)"}, {"smiles": "CN(C)c1ccc(/C=C/c2ccnc3ccc(N)cc23)cc1", "Potency": "23.1 µM (active)"}, {"smiles": "CCOC(=O)c1cnc(-n2nc(C)cc2C)nc1NNc1nc(-c2ccccc2)cc(-c2ccccc2)n1", "Potency": "inactive"}, {"smiles": "COc1ccc(COc2cc(-c3cccc(OC)c3)nc3ccc(NC(=O)c4ccc(OC)cc4)cc23)cc1", "Potency": "6.27 µM (active)"}, {"smiles": "CCOC(=O)CSc1nc2c(c(=O)[nH]1)C(C)(CC)Cc1ccccc1-2", "note": "(configuration not stated)", "Potency": "5.8 µM (active)"}, {"smiles": "c1ccc2c(c1)nc(N1CCOCC1)c1nnnn12", "Potency": "20.6 µM (active)"}, {"smiles": "S=c1[nH]cnc2sc(-c3ccccc3)cc12", "Potency": "inactive"}, {"smiles": "CN1/C(=C\\C=C(/C#N)C(=O)Nc2ccc(Cl)cc2)C(C)(C)c2ccccc21", "Potency": "5.59 µM (active)"}, {"smiles": "CN1CCC(OC(=O)c2cc3cc(Cl)cc(Cl)c3oc2=O)CC1", "Potency": "inactive"}, {"smiles": "C=CCn1c(SCc2c(C)noc2C)nc2cc(C(=O)O)ccc2c1=O", "Potency": "17.7 µM (active)"}, {"smiles": "CSc1cccc(NC(=O)c2cc3c(COC(C)=O)cnc(C)c3oc2=O)c1", "Potency": "inactive"}, {"smiles": "CC(=O)N/N=C/c1cc(C(C)(C)C)cc(/C=N/NC(C)=O)c1O", "Potency": "23.1 µM (active)"}, {"smiles": "CCCCCCc1cc2cc(-c3nnc(-c4ccccc4O)o3)c(=O)oc2cc1O", "Potency": "inactive"}, {"smiles": "Cc1ccc(NC(=O)C2CCN(S(=O)(=O)c3ccc(Cl)c(C(F)(F)F)c3)CC2)nc1", "Potency": "inactive"}, {"smiles": "CCN(CC)c1ccc2cc(-c3nc(-c4cccs4)no3)c(=O)oc2c1", "Potency": "0.291 µM (active)"}, {"smiles": "OCC[n+]1ccc(/C=C/c2c[nH]c3ccccc23)cc1", "Potency": "5.8 µM (active)"}, {"smiles": "CCOc1ccccc1Oc1nc(C)nc2c1oc1ccccc12", "Potency": "2.31 µM (active)"}, {"smiles": "COc1ccc(NC(=O)c2oc3ccc(S(=O)(=O)N4CCOCC4)cc3c2C)cc1", "Potency": "inactive"}, {"smiles": "COc1cccc(N=C2NC(=O)/C(=C/c3cc([N+](=O)[O-])ccc3O)S2)c1", "Potency": "inactive"}, {"smiles": "CCCOc1cc(N(CC)CC)ccc1/C=C(/C#N)c1nc2ccc(C)cc2[nH]1", "Potency": "inactive"}, {"smiles": "N#Cc1cc2ccccc2nc1SCc1ccccn1", "Potency": "16.4 µM (active)"}, {"smiles": "O=[N+]([O-])c1ccc(C2=Nc3cc(Cl)ccc3OC2)cc1", "Potency": "inactive"}, {"smiles": "C=CCSc1nc2sc3c(c2c(=O)n1CC)CCC3", "Potency": "inactive"}, {"smiles": "CCOC(=O)CSC1=C(C#N)C(c2ccc(C)s2)CC(=O)N1", "note": "(configuration not stated)", "Potency": "1.98 µM (active)"}, {"smiles": "CC1CC(C)CN(CC(=O)c2c[nH]c3ccccc23)C1", "note": "(configuration not stated)", "Potency": "20.6 µM (active)"}, {"smiles": "C=C(C)CNC(=S)N/N=C1\\CCCCc2ccccc21", "Potency": "inactive"}, {"smiles": "CCOC(=O)Cn1c(=O)c(-c2cc(Br)ccc2N)nc2ccccc21", "Potency": "11.6 µM (active)"}, {"smiles": "CCN(CC)c1ccc(/C=C/C2=C3C=CC=CC3NC=C2)cc1", "note": "(configuration not stated)", "Potency": "23.1 µM (active)"}, {"smiles": "Cc1ccc(C(=O)c2cc([N+](=O)[O-])ccc2N2CCOCC2)cc1C", "Potency": "1.77 µM (active)"}, {"smiles": "Cc1ccc(CN(C(=O)c2ccccc2F)c2ccccn2)o1", "Potency": "inactive"}, {"smiles": "O=C(N/N=C/c1ccsc1)c1cc(-c2cccs2)nc2ccccc12", "Potency": "15.8 µM (active)"}, {"smiles": "Nc1c(C(=O)Nc2ccc(F)cc2)sc2nc(-c3cccs3)cc(C(F)(F)F)c12", "Potency": "2.91 µM (active)"}, {"smiles": "Cc1ccc(S(=O)(=O)Nc2nc3ccccc3nc2Nc2cccc(S(=O)(=O)N3CCCC3)c2)cc1", "Potency": "3.26 µM (active)"}, {"smiles": "COc1cc(N(C)C)c(OC)cc1/C=C/c1ccnc2ccccc12", "Potency": "23.1 µM (active)"}]}]}
